Assay outcomes from PubChem BioAssay.
In the library only some 8.1% were active in any assay of this set; here they are far more common.
SW480 rereplic: A quantitative high throughput screen for small molecules that induce DNA re-replication in SW480 colon adenocarcinoma cells; 340,000 tested, 1.8% active; Potency, µM (highest dose often 46.1 µM), actives largely listed as activators; SW480 DNA re-replication, Hoechst DNA content imaging, 48 h; AID 624297, 2012; further: nearly all actives have a fitted effect of over 55% in size
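Readout is total intensity of Hoechst-stained nuclei, excited at 405 nm and collected at 500-530 nm. Compound treatment lasted 48 hr at 37 C in 5% CO2 before staining.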
MCF10A rereplic: A quantitative high throughput screen for small molecules that induce DNA re-replication in MCF 10a normal breast cells. MCF 10A DNA re-replication, Hoechst nuclear intensity, 48 h. Potency, µM (series often up to 46.1 µM), hits mostly activators. 350,000 tested, 2.9% active. AID 624296, 2012; further: nearly all actives have a fitted effect of over 50% in size
ELG1 DNA repair: qHTS screen for small molecules that inhibit ELG1-dependent DNA repair in human embryonic kidney (HEK293T) cells expressing luciferase-tagged ELG1 | HEK293T ELG1-luciferase reporter, luminescence, 16 h; DNA damage induced by 5-fluorouridine | Potency, µM (titrated, usually from 46.1 µM), hits mostly inhibitors | 330,000 tested, 2.3% active | AID 504467, 2011; further: nearly all actives have a fitted effect of over 55% in size
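Reporter activity after DNA damage by 5-fluorouridine is monitored. Compound-treated cells incubate 16 hr at 37 °C, then ONE-Glo is added for 30 min before luminescence reading.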
KB-3-1 cytotox: qHTS assay for MDR1-selective chemotherapeutics: Primary screen using the parental adenocarcinoma cell KB-3-1; KB-3-1 viability, CellTiter-Glo ATP luminescence, 72 h; 400,000 tested, 1.4% active; Potency, µM (titrated, usually from 46.1 µM), actives largely listed as cytotoxic; further: nearly all actives have a fitted effect of over 60% in size
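KB-3-1 parental drug-naive adenocarcinoma cells in DMEM/10% FBS, incubated 72 h at 37 C with pin-transferred compounds across a concentration series. Viability by CellTiter-Glo luminescence; concentration-response curves fitted after normalization.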
KB-V1 MDR tox: qHTS assay for MDR1-selective chemotherapeutics: Primary screen using the drug-selected MDR subline cells KB-V1; KB-V1 MDR cells viability, CellTiter-Glo, 72 h; Potency, µM (top dose mostly 46.1 µM), hits mostly cytotoxic; 400,000 tested, 3.4% active; AID 1347076, 2019; further: nearly all actives have a fitted effect of over 60% in size
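Readout: CellTiter-Glo luminescence, 10 min after addition. Cells: KB-V1 MDR subline, 72 h at 37 degrees C with compound. Analysis: corrected, normalized data fitted to concentration-effect curves.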
Of the large screens only hits and unclear results are named; the others gave an inactive call. The call rests on the fitted dose curve; in most records, active means well fitted curve in the direction sought with a large enough effect; inconclusive means small, poorly fitted or top-dose-only effect, or another doubt; inactive means no such curve, though single readings can be large; an effect the other way counts as inactive or inconclusive.

COC(CNC(=O)Cc1c(C)nc2c(-c3ccccc3)c(C)nn2c1C)OC	KB-V1 MDR tox inconclusive
OC(CNCc1ccccc1)COCc1ccc(Cl)cc1 (stereo not given)	none
Cc1ccc(S(=O)(=O)N2CCCCC2)cc1C(=O)NCCCN1CCOCC1	none
Cc1cc2c(C)nc(Cc3ccccc3)nc2o1	ELG1 DNA repair 18µM
COc1ccc(C(C)=O)cc1CSc1nc2ccccc2c(=O)n1-c1ccccc1	ELG1 DNA repair inconclusive
COc1cccc(N2CCN(C(=O)c3oc4ccccc4c3NC(=O)Cc3ccc(OC)c(OC)c3)CC2)c1	ELG1 DNA repair 16µM
CCOC(=O)N1CCC(NC(=O)CS(=O)Cc2nc(-c3ccccc3C)oc2C)CC1 (stereo not given)	ELG1 DNA repair inconclusive, KB-V1 MDR tox inconclusive
C[C@H]1CN([C@@H](C)CO)C(=O)CCCn2cc(nn2)CO[C@@H]1CN(C)S(C)(=O)=O	none (no result: SW480 rereplic, MCF10A rereplic, ELG1 DNA repair)
CC(C)(CO)NCc1cccc(OCc2ccc(Cl)cc2)c1	KB-3-1 cytotox inconclusive, KB-V1 MDR tox inconclusive
CC(C)N(Cc1ccccc1)S(=O)(=O)c1ccc(N2CCCCS2(=O)=O)cc1	none (no result: SW480 rereplic, MCF10A rereplic, ELG1 DNA repair)
O=C(COC(=O)c1cc(S(=O)(=O)N2CCOCC2)ccc1F)Nc1ccccc1C(F)(F)F	none (no result: SW480 rereplic, MCF10A rereplic, ELG1 DNA repair)
N#CC1=C(SCC(=O)c2ccc(Br)cc2)NC2=C(C(=O)CCC2)C1c1ccco1 (stereo not given)	SW480 rereplic 13µM, MCF10A rereplic 7.9µM, ELG1 DNA repair 13µM, KB-3-1 cytotox 10µM, KB-V1 MDR tox 21µM
CN(N=O)c1ccc(/C=C/c2ccnc3ccccc23)cc1	none (no result: SW480 rereplic, MCF10A rereplic, ELG1 DNA repair)
O=C(Nc1ccccc1)c1ccc2nc(-c3ccco3)c(-c3ccco3)nc2c1	SW480 rereplic 18µM, MCF10A rereplic 12µM, ELG1 DNA repair 9.2µM, KB-V1 MDR tox inconclusive
COc1cc(CCC(=O)Nc2ccc(S(=O)(=O)N3CCCC3)cc2)cc(OC)c1OC	ELG1 DNA repair inconclusive
CCCCNC(=O)C1C2C=CC3(CN(Cc4ccc(C)cc4)C(=O)C13)O2 (stereo not given)	none
CC(C)NC(=O)C1(C)CN(S(C)(=O)=O)CC(=O)N1CCc1ccc(O)cc1 (stereo not given)	none (no result: SW480 rereplic, MCF10A rereplic, ELG1 DNA repair)
O=C(Nc1cccc(-c2nnc(-c3ccco3)o2)c1)c1ccccc1	MCF10A rereplic inconclusive, KB-3-1 cytotox inconclusive, KB-V1 MDR tox inconclusive
CC1CCN(c2ccc(NC(=O)c3cccnc3)cc2)CC1	ELG1 DNA repair inconclusive, KB-V1 MDR tox 18µM
CCCCC(=O)NC(c1ccccc1OC)c1ccc2cccnc2c1O (stereo not given)	SW480 rereplic 0.73µM, ELG1 DNA repair inconclusive, KB-3-1 cytotox 6.5µM, KB-V1 MDR tox inconclusive
CC(C)=CC(=O)OCc1csc(CC(=O)Nc2ccccc2C)n1	none
COc1cc(C(=O)N/N=C(\C)Cc2ccccc2)cc(OC)c1OC	SW480 rereplic 2.59µM, MCF10A rereplic 2.06µM, ELG1 DNA repair inconclusive
CCOC(=O)N1CC=C2C(C#N)=C(N)C(C#N)(C#N)[C@H](c3ccccc3OCC)[C@H]2C1	SW480 rereplic inconclusive, MCF10A rereplic inconclusive, KB-V1 MDR tox inconclusive
CC1(C)N=C(N)N=C(N)N1c1ccc(OCCCOc2ccccc2)c(Cl)c1	MCF10A rereplic inconclusive, ELG1 DNA repair 2.59µM, KB-3-1 cytotox inconclusive
CCn1c2c(c3cc(Br)ccc31)CCC/C2=N\O	MCF10A rereplic 13µM, KB-3-1 cytotox inconclusive, KB-V1 MDR tox inconclusive (no result: ELG1 DNA repair)
O=C(NCC1CC1)c1ccc2nc(-c3ccoc3)c(-c3ccoc3)nc2c1	none (no result: SW480 rereplic, MCF10A rereplic, ELG1 DNA repair)
Cc1ccc(-n2nnnc2SCc2nnc(-c3ccccc3Br)o2)c(C)c1	KB-V1 MDR tox 10µM
COc1ccc(-c2onc3ccc(Br)cc23)cc1	none
CCOc1ccc(/C=C/c2ccc3ccccc3n2)cc1OCC	KB-3-1 cytotox inconclusive (no result: SW480 rereplic, MCF10A rereplic, ELG1 DNA repair)
CC[C@]1(C(=O)OC)[C@H]2C(=O)N(Cc3ccccc3)C(=O)[C@H]2[C@H]2CN=C(SCC(=O)c3ccccc3)N21	SW480 rereplic inconclusive
COc1cccc(CNC(=O)COc2ccc(C(=O)c3ccccc3)cc2)c1	SW480 rereplic inconclusive, MCF10A rereplic inconclusive, KB-3-1 cytotox inconclusive, KB-V1 MDR tox 21µM
CCOC(=O)c1c(C)c(C(=O)NCc2ccco2)c(C)n1CC	ELG1 DNA repair inconclusive
CO/N=C/c1ccc(Oc2ccc([N+](=O)[O-])cc2[N+](=O)[O-])c(OC)c1	SW480 rereplic inconclusive, MCF10A rereplic inconclusive, KB-V1 MDR tox inconclusive
Cc1ccc(-c2noc(CCC(=O)N3CCN(c4cc(C)ccc4C)CC3)n2)cc1	MCF10A rereplic 20.6µM
CC1CC=C(O)C12OCC(C)(C)CO2 (stereo not given)	none (no result: ELG1 DNA repair, KB-3-1 cytotox, KB-V1 MDR tox)
CCOP(=O)(OCC)c1nc(/C=C/c2ccccc2)oc1NCc1ccccc1	SW480 rereplic 20.6µM, MCF10A rereplic inconclusive, KB-3-1 cytotox inconclusive, KB-V1 MDR tox inconclusive
N#C/C(=C\c1cn(-c2ccccc2)nc1-c1cc2ccccc2o1)c1nc2ccccc2[nH]1	SW480 rereplic 2.9µM, MCF10A rereplic inconclusive, ELG1 DNA repair inconclusive, KB-V1 MDR tox inconclusive
COC(=O)c1c(NC(=O)Cn2cnc([N+](=O)[O-])n2)sc2c1CCC(C)C2 (stereo not given)	MCF10A rereplic inconclusive, KB-V1 MDR tox 16.4µM
CC(OC(=O)C1CCN(S(=O)(=O)c2ccc(C(C)(C)C)cc2)CC1)C(=O)N1CCOCC1 (stereo not given)	MCF10A rereplic inconclusive, KB-V1 MDR tox 16µM
Cc1nc2ccc(NC(=O)c3ccc(Cl)c(NC(=O)c4cccs4)c3)cc2s1	KB-V1 MDR tox 23µM
Cc1cc2nc(-c3ccc(SCc4ccccn4)nc3)[nH]c2cc1C	SW480 rereplic inconclusive, MCF10A rereplic inconclusive, ELG1 DNA repair inconclusive, KB-V1 MDR tox 16µM
C=CCNc1nc(-c2ccccc2)c(C(=O)OCC)cc1C#N	SW480 rereplic inconclusive, MCF10A rereplic 15µM, ELG1 DNA repair inconclusive, KB-3-1 cytotox 10µM, KB-V1 MDR tox inconclusive
c1ccc(Nc2nc(NCc3ccco3)c3ccccc3n2)cc1	SW480 rereplic inconclusive, MCF10A rereplic inconclusive, ELG1 DNA repair 9.2µM, KB-3-1 cytotox inconclusive, KB-V1 MDR tox inconclusive
Cc1cccc(NC(=O)c2ccc(CN3CCc4ccccc4C3)cc2)c1C	MCF10A rereplic 23µM, ELG1 DNA repair inconclusive, KB-3-1 cytotox inconclusive, KB-V1 MDR tox inconclusive
Cc1ccc(CN2C(=O)C3CCCN3c3ncccc32)cc1 (stereo not given)	SW480 rereplic inconclusive, MCF10A rereplic 23µM
